# Test results from paper PMC5700166.
# Where a chain is given by its changes, count along the chain named.
# Tests used:
# Experiment in all cases: protein-binding microarray (PBM); PBM: ~300 nM protein, 6 mM HEPES pH 7.8, 80 mM KCl, 0.5 mM EDTA, 0.5 mM EGTA, 6% glycerol, 35 ng/ul poly-dIdC, 1% milk, 1 h, room temperature; Ap Aiptasia and Nv Nematostella (sea anemones) / Co Capsaspora / Aq Amphimedon (sponge) / Dm Drosophila / Hu human; RHD is the Rel homology domain; high values mean tight binding
# Details in all cases: dsDNA, one strand shown
# [1] = biological target: T1, GST-Nv-NF-kB (Cys allele) (Nematostella vectensis, UniProt E5G601 2-411)
# T1 sequence: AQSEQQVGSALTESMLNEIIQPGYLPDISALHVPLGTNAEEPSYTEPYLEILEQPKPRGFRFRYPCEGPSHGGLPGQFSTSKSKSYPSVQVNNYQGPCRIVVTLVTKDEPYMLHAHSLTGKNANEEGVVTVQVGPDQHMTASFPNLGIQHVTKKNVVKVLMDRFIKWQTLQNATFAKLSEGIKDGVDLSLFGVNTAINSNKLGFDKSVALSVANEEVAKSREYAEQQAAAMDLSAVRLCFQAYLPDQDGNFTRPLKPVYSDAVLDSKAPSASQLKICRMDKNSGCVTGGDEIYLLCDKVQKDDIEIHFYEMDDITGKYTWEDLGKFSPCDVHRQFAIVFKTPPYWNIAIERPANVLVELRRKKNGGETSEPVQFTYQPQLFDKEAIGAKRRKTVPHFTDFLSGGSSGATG
# [2] = biological target: T2, GST-Nv-NF-kB (Ser allele) (Nematostella vectensis, UniProt A7UNT2 2-411)
# T2 sequence: T1 sequence with Q21R, C66S, S207N, E215Q, V217A, E225K, A268E, D399E
# GST-Co-NF-kB = biological target: T3, GST-Co-NF-kB (Capsaspora owczarzaki, UniProt F1ARL5 200-546)
# T3 sequence: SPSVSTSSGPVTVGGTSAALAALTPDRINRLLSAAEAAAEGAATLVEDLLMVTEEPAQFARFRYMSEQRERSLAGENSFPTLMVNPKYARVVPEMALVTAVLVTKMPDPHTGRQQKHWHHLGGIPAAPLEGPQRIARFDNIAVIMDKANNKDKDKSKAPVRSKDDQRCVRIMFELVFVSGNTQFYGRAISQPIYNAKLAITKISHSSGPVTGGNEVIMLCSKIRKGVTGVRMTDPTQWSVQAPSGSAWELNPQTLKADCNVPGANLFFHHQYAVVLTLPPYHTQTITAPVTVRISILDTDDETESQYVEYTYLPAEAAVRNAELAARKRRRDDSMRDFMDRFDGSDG
# GST-Dm-Relish = biological target: T4, GST-Dm-Relish (Drosophila melanogaster, UniProt Q94527 99-473)
# T4 sequence: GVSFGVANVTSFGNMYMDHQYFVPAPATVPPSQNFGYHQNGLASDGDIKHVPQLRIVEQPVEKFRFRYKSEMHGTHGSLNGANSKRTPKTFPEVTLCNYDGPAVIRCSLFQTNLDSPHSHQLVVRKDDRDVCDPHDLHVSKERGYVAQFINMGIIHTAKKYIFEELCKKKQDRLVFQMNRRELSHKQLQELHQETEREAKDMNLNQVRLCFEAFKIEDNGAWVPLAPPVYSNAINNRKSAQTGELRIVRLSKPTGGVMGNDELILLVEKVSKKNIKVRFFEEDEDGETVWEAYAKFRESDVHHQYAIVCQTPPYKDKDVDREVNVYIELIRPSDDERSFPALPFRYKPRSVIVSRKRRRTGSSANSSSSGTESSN
# GST-Aq-NF-kB = biological target: T5, GST-Aq-NF-kB (Amphimedon queenslandica, UniProt A9Y5G7 2-389)
# T5 sequence: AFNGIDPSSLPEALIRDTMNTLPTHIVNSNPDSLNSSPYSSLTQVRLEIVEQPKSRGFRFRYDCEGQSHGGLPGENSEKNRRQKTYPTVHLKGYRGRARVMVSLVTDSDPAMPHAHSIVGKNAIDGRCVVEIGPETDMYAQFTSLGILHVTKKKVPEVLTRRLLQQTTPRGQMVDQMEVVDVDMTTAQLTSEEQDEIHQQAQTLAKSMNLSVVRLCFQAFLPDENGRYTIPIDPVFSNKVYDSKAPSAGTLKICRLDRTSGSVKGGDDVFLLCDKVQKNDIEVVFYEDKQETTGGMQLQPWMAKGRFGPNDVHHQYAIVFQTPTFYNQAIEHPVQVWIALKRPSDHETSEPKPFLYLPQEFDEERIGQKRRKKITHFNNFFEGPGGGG
# GST-Hu-p50 = GST-Hu-p50 (Homo sapiens, UniProt P19838 7-356)
# GST-Ap-NF-kB RHD = biological target: T6, GST-Ap-NF-kB RHD (Exaiptasia pallida (Aiptasia), UniProt A0A913YAJ5 2-422)
# T6 sequence: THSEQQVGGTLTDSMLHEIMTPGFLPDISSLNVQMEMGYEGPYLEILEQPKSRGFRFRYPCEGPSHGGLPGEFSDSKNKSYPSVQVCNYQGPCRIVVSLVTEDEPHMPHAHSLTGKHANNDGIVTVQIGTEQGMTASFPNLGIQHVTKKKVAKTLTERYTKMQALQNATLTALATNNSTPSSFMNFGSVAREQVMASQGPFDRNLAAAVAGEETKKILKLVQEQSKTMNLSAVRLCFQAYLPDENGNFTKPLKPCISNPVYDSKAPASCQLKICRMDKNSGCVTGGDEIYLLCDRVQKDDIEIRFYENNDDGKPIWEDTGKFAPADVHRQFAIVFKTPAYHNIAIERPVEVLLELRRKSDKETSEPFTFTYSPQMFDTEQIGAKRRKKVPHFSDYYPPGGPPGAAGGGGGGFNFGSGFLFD
# GST-Hu-p50, sequence (P19838 7-356): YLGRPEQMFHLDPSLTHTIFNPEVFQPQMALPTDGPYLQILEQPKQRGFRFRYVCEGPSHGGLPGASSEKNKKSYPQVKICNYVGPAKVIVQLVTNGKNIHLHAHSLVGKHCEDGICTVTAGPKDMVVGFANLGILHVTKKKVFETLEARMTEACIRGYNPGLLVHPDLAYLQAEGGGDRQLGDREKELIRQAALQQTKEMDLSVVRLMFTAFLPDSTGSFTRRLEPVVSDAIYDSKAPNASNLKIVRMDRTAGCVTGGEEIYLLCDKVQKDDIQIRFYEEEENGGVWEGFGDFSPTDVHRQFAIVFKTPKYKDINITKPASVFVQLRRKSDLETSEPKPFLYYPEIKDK
Sequence,binding signal [1] [z-score],binding signal [2] [z-score],binding signal (GST-Co-NF-kB) [z-score],binding signal (GST-Dm-Relish) [z-score],binding signal (GST-Aq-NF-kB) [z-score],binding signal (GST-Hu-p50) [z-score],binding signal (GST-Ap-NF-kB RHD) [z-score]
CCGATTAACATCAAAATTTACCGTGATGTTAATCGGGTCTTGATTCGCTTGACGCTGCTG,1.63,3.7,1.05,3.37,2.12,2.17,–
CCGATTAACATCAGTTTGGGAAATGATGTTAATCGGGTCTTGATTCGCTTGACGCTGCTG,2.49,2.26,2.36,–,1.19,1.46,–
CCGATTAACATCAAAAAAATTCCTGATGTTAATCGGGTCTTGATTCGCTTGACGCTGCTG,1.23,1.22,–,3.84,2.87,1.79,–
CCGATTAACATCACCGGAAATTCTGATGTTAATCGGGTCTTGATTCGCTTGACGCTGCTG,1.22,1.39,–,1.78,2.51,2.29,–
CCGATTAACATCAGGTATTTTACTGATGTTAATCGGGTCTTGATTCGCTTGACGCTGCTG,–,2.63,–,4.67,1.93,2,–
CCGATTAACATCAGTTGGGAAAATGATGTTAATCGGGTCTTGATTCGCTTGACGCTGCTG,3.62,4.31,2.64,–,1.77,2.33,–
CCGATTAACATCAGGAACGTCCCTGATGTTAATCGGGTCTTGATTCGCTTGACGCTGCTG,3.14,–,–,–,5.01,–,3.25
CCGATTAACATCAGGGCATGCCCTGATGTTAATCGGGTCTTGATTCGCTTGACGCTGCTG,1.29,–,–,–,4.01,–,1.37
CCGATTAACATCAGGACTTGCCCTGATGTTAATCGGGTCTTGATTCGCTTGACGCTGCTG,1.11,–,–,–,4.8,–,1.21
CCGATTAACATCAGGAATTGCCCTGATGTTAATCGGGTCTTGATTCGCTTGACGCTGCTG,2.2,–,–,–,4.94,–,1.16
CCGATTAACATCAGGCACTTCCCTGATGTTAATCGGGTCTTGATTCGCTTGACGCTGCTG,1.51,–,–,–,3.6,–,1.15
CCGATTAACATCAGGAATTTTCATGATGTTAATCGGGTCTTGATTCGCTTGACGCTGCTG,–,–,–,1.12,1.37,1.36,–
CCGATTAACATCAGTTGTCCCGCTGATGTTAATCGGGTCTTGATTCGCTTGACGCTGCTG,1.89,–,–,–,1.16,–,1.69
CCGATTAACATCAAATTTTCCGGTGATGTTAATCGGGTCTTGATTCGCTTGACGCTGCTG,–,1.67,–,1.54,2.04,1.95,–
CCGATTAACATCATGGGGCATGCTGATGTTAATCGGGTCTTGATTCGCTTGACGCTGCTG,–,–,–,–,1.06,–,1.18
CCGATTAACATCAGGAATTTTTATGATGTTAATCGGGTCTTGATTCGCTTGACGCTGCTG,–,–,–,1.94,1.99,1.39,–
CCGATTAACATCAGGAAACAACCTGATGTTAATCGGGTCTTGATTCGCTTGACGCTGCTG,–,–,–,1.07,2.89,1.61,–
CCGATTAACATCATAGTCCCATGTGATGTTAATCGGGTCTTGATTCGCTTGACGCTGCTG,2.41,–,–,–,2.36,–,2.47
CCGATTAACATCAGGAAAATTCCTGATGTTAATCGGGTCTTGATTCGCTTGACGCTGCTG,–,–,–,1.52,2.45,1.61,–
CCGATTAACATCAGGAATAACCATGATGTTAATCGGGTCTTGATTCGCTTGACGCTGCTG,–,–,–,1.8,1.32,2.29,–
CCGATTAACATCAGGCATGCCCCTGATGTTAATCGGGTCTTGATTCGCTTGACGCTGCTG,1.59,–,–,–,4.39,–,2.6
CCGATTAACATCAGTCCCGCACTTGATGTTAATCGGGTCTTGATTCGCTTGACGCTGCTG,1.95,–,–,–,2.85,–,1.61
CCGATTAACATCAGAAAAATTCCTGATGTTAATCGGGTCTTGATTCGCTTGACGCTGCTG,–,–,–,2.97,2.21,1.71,–
